Results on seven compounds are retold here after PMC5540273 (PLoS ONE, 2017).

Among the test systems are GRK1; GRK4; GRK7; GSK3A; GSK3B; HCK; HIPK1; HIPK2; HIPK3; HIPK4; HPK1; HUNK; ICK; IGF1R.
What all share (details): concentration: 1 μM, replicates: in singlicate; n = 1
In the next experiment the test system is T1, GRK2.
T1 construct: gene ADRBK1

A further experiment has as its system T2, GRK3.
T2 construct: gene ADRBK2

A further experiment concerns T3, HASPIN.
T3 construct: gene GSG2

The test system of another experiment is T4, IKK-alpha.
T4 construct: gene CHUK

For a further experiment, the system named is T5, IKK-beta.
T5 construct: gene IKBKB

A further experiment has as its system T6, IKK-epsilon.
T6 construct: gene IKBKE

The structures appear in SMILES notation.
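Also: KINOMEscan kinase panel screen.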

Turning to `CCn1c(-c2ccncc2)nc2cnccc21` [SB-735216], the “%Inh” value in the experiment on GRK1 came to 11%; with GRK2, 4%; in the experiment with GRK3, 63%; in the experiment on GRK4, 45%; in the experiment with GRK7, 24%; in the experiment with GSK3A, 9%. The “%Inh” value with GSK3B worked out at 30%; with HASPIN it was 57%; in the experiment on HCK, 7%; in the experiment on HIPK1 it was 10%; in the experiment with HIPK2, 18%; in the experiment on HIPK3, 24%. The “%Inh” value with HIPK4 is given as 15%; in the experiment with HPK1, 0%; with HUNK it was 27%; in the experiment with ICK it was 10%; in the experiment on IGF1R, 0%; in the experiment on IKK-alpha, 20%. For the same compound, the results for the “%Inh” value in the experiment on IKK-beta and in the experiment on IKK-epsilon were 23% and 10%, respectively.
In the case of `Cn1ccc2ncnc(Oc3ccc(NC(=O)Nc4cccnc4)c(Cl)c3)c21`, the “%Inh” value with GRK1 was 13%; in the experiment with GRK2 it was 0%; in the experiment with GRK3 it was 0%; in the experiment on GRK4 it was 1%; in the experiment on GRK7, 14%; in the experiment on GSK3A, 0%. For the same compound, the “%Inh” value is 3% in the experiment on GSK3B; 0% in the experiment with HASPIN; 8% in the experiment with HCK; 13% with HIPK1; 4% with HIPK2; 0% with HIPK3. The “%Inh” value in the experiment with HIPK4 came to 6%; in the experiment on HPK1 it was 11%; in the experiment with HUNK, 24%; in the experiment with ICK, 0%; in the experiment with IGF1R, 16%; in the experiment with IKK-alpha it was 13%. Also, the “%Inh” value in the experiment with IKK-beta is given as 10%; in the experiment with IKK-epsilon, 0%.
With `COc1ccc(Nc2nccc(N3CCC(NC(=O)c4cccc(NC(C)=O)c4)C3)n2)cc1` (centres unmarked) [GSK1379732], the “%Inh” value with GRK1 is 0%; with GRK2 it was 2%; with GRK3, 49%; in the experiment on GRK4, 0%; with GRK7, 0%; in the experiment with GSK3A, 4%. Further, the “%Inh” value in the experiment with GSK3B turned out to be 0%; in the experiment on HASPIN, 46%; in the experiment with HCK it was 0%; in the experiment with HIPK1, 0%; in the experiment with HIPK2 it was 13%; with HIPK3, 0%. Besides, the “%Inh” value came out at 0% in the experiment on HIPK4; 43% in the experiment with HPK1; 28% in the experiment on HUNK; 0% in the experiment on ICK; 0% with IGF1R; 0% with IKK-alpha. Also, the entries for the “%Inh” value with IKK-beta and in the experiment with IKK-epsilon were 0% and 19%, respectively.
Regarding `Fc1ccc(Nc2nccc(-c3c(-c4ccc(Cl)cc4)nn4ncccc34)n2)cc1F` [GW829058], the “%Inh” value in the experiment with GRK1 is given as 22%; in the experiment on GRK2 it was 11%; with GRK3, 18%; with GRK4, 21%; in the experiment on GRK7, 35%; in the experiment with GSK3A, 0%. Also, the “%Inh” value in the experiment on GSK3B stood at 31%; in the experiment on HASPIN, 37%; in the experiment on HCK, 15%; in the experiment on HIPK1, 33%; with HIPK2 it was 11%; in the experiment on HIPK3, 36%. The “%Inh” value in the experiment with HIPK4 was determined as 19%; with HPK1 it was 16%; with HUNK, 40%; with ICK, 25%; with IGF1R, 6%; with IKK-alpha, 34%. The “%Inh” value with IKK-beta is given as 29%; in the experiment on IKK-epsilon, 0%.
As to `CCc1nc(-c2cccc(C)c2)c(-c2ccnc(NC(=O)c3ccccc3)c2)s1`, the “%Inh” value was 0% with GRK1; 25% in the experiment on GRK2; 7% in the experiment with GRK3; 0% in the experiment on GRK4; 17% with GRK7; 0% in the experiment with GSK3A. Moreover, the “%Inh” value was found to be 0% in the experiment on GSK3B; 0% with HASPIN; 27% in the experiment with HCK; 25% with HIPK1; 9% in the experiment on HIPK2; 0% with HIPK3. Besides, the “%Inh” value was 0% in the experiment with HIPK4; 0% in the experiment with HPK1; 0% with HUNK; 59% in the experiment on ICK; 2% in the experiment with IGF1R; 0% in the experiment with IKK-alpha. Further, the “%Inh” value in the experiment on IKK-beta was found to be 0%; in the experiment on IKK-epsilon, 100%.
In the case of `COc1cc2ncnc(Nc3ccc(OCc4ccccc4Br)c(Cl)c3)c2cc1OC.Cl` [GI261590], the “%Inh” value turned out to be 0% in the experiment on GRK1; 0% in the experiment on GRK2; 41% in the experiment on GRK3; 0% in the experiment on GRK4; 0% with GRK7; 0% with GSK3A. Also, the “%Inh” value in the experiment on GSK3B is given as 10%; in the experiment on HASPIN, 34%; in the experiment with HCK, 25%; in the experiment on HIPK1 it was 0%; in the experiment on HIPK2 it was 0%; in the experiment with HIPK3, 0%. Also, the “%Inh” value in the experiment on HIPK4 worked out at 0%; in the experiment on HPK1, 33%; with HUNK, 11%; with ICK, 0%; in the experiment on IGF1R it was 0%; with IKK-alpha, 32%. Moreover, the “%Inh” value in the experiment on IKK-beta came to 16%; with IKK-epsilon, 18%.
With `OCCOCCn1ccc2ncnc(Nc3ccc(Oc4cccc(Cl)c4)c(Cl)c3)c21`, the “%Inh” value in the experiment with GRK1 is 9%; in the experiment on GRK2, 0%; in the experiment with GRK3, 0%; with GRK4 it was 0%; in the experiment on GRK7, 0%; with GSK3A, 9%. Moreover, the “%Inh” value was 0% in the experiment with GSK3B; 0% in the experiment with HASPIN; 9% in the experiment on HCK; 16% in the experiment on HIPK1; 0% in the experiment on HIPK2; 0% in the experiment on HIPK3. The “%Inh” value with HIPK4 was 0%; in the experiment on HPK1 it was 0%; in the experiment on HUNK, 7%; with ICK, 0%; in the experiment with IGF1R, 0%; with IKK-alpha it was 0%. In addition, the “%Inh” value in the experiment with IKK-beta and in the experiment with IKK-epsilon was 0% throughout.
